The record followed here is PubChem BioAssay (EPA / NIEHS).

Structures are written as SMILES. Calls of active or inactive are those of the source. Rule for the calls: active = hit-call score of the fitted dose curve at least 0.9, where 1 is the maximum; inactive = score below 0.9.

Assay [1] in a line: APR_HepG2_CellCycleArrest_1hr: Apredica 1-hour HepG2 Assay for Cell Cycle Arrest (AID 2282666). Conditions: high-content imaging, actives raise or lower the signal. The essentials: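 HepG2 cells exposed for 1 h to 0.39–200 uM compound (0.5% DMSO). Fixed, Hoechst-stained nuclei imaged by ArrayScan; DNA content quantified by Cell Cycle analysis; bidirectional fit against DMSO.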

Assay [2] can be described thus: APR_HepG2_CellLoss_1hr: Apredica 1-hour HepG2 Assay for Cell Loss (AID 2282668).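 Note: curves fitted both ways against DMSO so gain or loss of cells counts.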 Conditions: high-content imaging. The essentials: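 HepG2 cells were treated for 1 h with compound at 0.39–200 uM, in duplicate, in 0.5% DMSO. After formaldehyde fixation, Hoechst 33342-stained nuclei were imaged on an ArrayScan to count cells. Data were fitted bidirectionally versus DMSO.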

A short description of assay [3]: APR_HepG2_P-H2AX_1hr: Apredica 1-hour HepG2 Assay for H2AX Phosphorylation (AID 2282673). Conditions: high-content imaging, actives raise or lower the signal. The essentials:
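HepG2 dosed 1 hr at 0.39-200 uM (0.5% DMSO final), duplicate. Fixed in 3.7% formaldehyde, Triton permeabilized, immunostained for phospho-histone H2A.x (1:200) with Hoechst 33342; ArrayScan 20x imaging, bidirectional fit vs DMSO.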

Assay [4] in a line: APR_HepG2_MitoMembPot_1hr: Apredica 1-hour HepG2 Assay for Mitochondrial Membrane Potential (AID 2282675). The following applies: imaging, actives raise or lower the signal. The essentials: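 HepG2 cells dosed 1 hour with 0.39–200 uM compound in duplicate, 0.5% DMSO final. MitoTracker Red CMXRos (250 nM, 30 min) loaded before formaldehyde fixation; fluorescence quantified by high-content imaging, bidirectional fitting versus DMSO.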

Assay [5] in a line: APR_HepG2_CellCycleArrest_24hr: Apredica 24-hour HepG2 Assay for Cell Cycle Arrest (AID 2282905).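 Note: cell cycle arrest scored as ratio of 2N to 4N nuclear DNA content.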 Conditions: imaging, actives raise or lower the signal. An outline of the steps: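 Compounds at 0.39–200 uM (0.5% DMSO) for 24 h, then fixed and Hoechst 33342 stained. Cell-cycle analysis of nuclear DNA content by high-content imaging, fitted bidirectionally versus DMSO.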
Assay [6] in a line: APR_HepG2_StressKinase_1hr: Apredica 1-hour HepG2 Assay for Stress Kinase (AID 2282906). The following applies: HepG2 stress kinase (phospho-c-Jun) imaging, actives raise or lower the signal. An outline of the steps:
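HepG2 cells dosed 0.39-200 uM (0.5% DMSO) for 1 h, then formaldehyde-fixed. Stress kinase read by phospho-c-Jun immunofluorescence using high-content imaging; bidirectional fit vs DMSO.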

Assay [7] can be described thus: APR_HepG2_NuclearSize_24hr: Apredica 24-hour HepG2 Assay for Nuclear Size (AID 2282907). The following applies: high-content imaging, actives raise or lower the signal. An outline of the steps: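 HepG2 cells exposed 24 h to compounds at 0.39–200 uM (0.5% DMSO), fixed, Hoechst 33342 stained and imaged at 20x; nuclear diameter measured by automated image analysis, fitted bidirectionally against DMSO controls.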

Assay [8] is described as follows: APR_HepG2_CellLoss_24hr: Apredica 24-hour HepG2 Assay for Cell Loss (AID 2282908).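 For AC50: fit in both directions so a hit may be cell loss or gain.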 The following applies: high-content imaging. The essentials: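 HepG2 cells exposed 24 hr to 0.39–200 uM compound in duplicate at 0.5% v/v final DMSO. Cells fixed in 3.7% formaldehyde and Hoechst 33342-stained. Cell number came from nuclear imaging at 20x. Bidirectional fit versus DMSO.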

Assay [9] can be described thus: APR_HepG2_MicrotubuleCSK_24hr: Apredica 24-hour HepG2 Assay for Microtubule CSK Stabilty (AID 2282909). The following applies: HepG2 microtubule cytoskeleton imaging, actives raise or lower the signal. The essentials: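 HepG2 cells were treated 24 hr with compound at 0.39–200 uM in duplicate (0.5% DMSO final), then fixed and permeabilized. Alpha-tubulin immunofluorescence was imaged by high-content microscopy, with bidirectional fitting against DMSO and taxol as positive control.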

The nature of assay [10]: APR_HepG2_MitoticArrest_24hr: Apredica 24-hour HepG2 Assay for Mitotic Arrest (AID 2282910). The following applies: high-content imaging, actives raise or lower the signal. An outline of the steps:
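HepG2 cells, 24 h exposure at 0.39-200 uM (10 concentrations, duplicate, 0.5% DMSO). Fixed, stained for phospho-histone H3 with Hoechst; imaged by high-content microscopy, bidirectional fit versus DMSO.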

Assay [11] can be described thus: APR_HepG2_MitoMembPot_24hr: Apredica 24-hour HepG2 Assay for Mitochondrial Membrane Potential (AID 2282911). The following applies: imaging, actives raise or lower the signal. The essentials: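 HepG2 cells exposed 24 h to 0.39–200 uM compounds in duplicate, 0.5% v/v DMSO final. MitoTracker Red CMXRos 250 nM loaded 30 min before formaldehyde fixation; high-content imaging at 20x, bidirectional fit versus DMSO.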

Assay [12] is described as follows: APR_HepG2_MitoMass_24hr: Apredica 24-hour HepG2 Assay for Mitochondrial Mass (AID 2282912). The following applies: high-content imaging, actives raise or lower the signal. The essentials: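 HepG2 cells exposed 24 hr to 0.39–200 uM compound, 0.5% v/v DMSO, in duplicate. Stained before fixation with 250 nM MitoTracker Red CMXRos for 30 min, then imaged at 20x with Hoechst nuclei. Fitted in both directions against DMSO.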

Assay [13] is described as follows: APR_HepG2_p53Act_24hr: Apredica 24-hour HepG2 Assay for p53 Activation (AID 2282913).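 Note: p53 protein immunofluorescence averaged per cell in HepG2 with Hoechst nuclei.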 The following applies: high-content imaging, actives raise or lower the signal. The essentials: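 HepG2 cells exposed 24 h to compounds at 0.39–200 uM in duplicate, 0.5% v/v DMSO final; fixed, permeabilized, stained with anti-p53 antibody and Hoechst 33342; fluorescence imaging; bidirectional curve fit versus DMSO.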

Assay [14] can be described thus: APR_HepG2_CellCycleArrest_72hr: Apredica 72-hour HepG2 Assay for Cell Cycle Arrest (AID 2282914). Conditions: high-content imaging, actives raise or lower the signal. An outline of the steps: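 HepG2 cells exposed 72 h in duplicate to 0.39–200 uM compound, 0.5% DMSO final. Formaldehyde-fixed, Hoechst 33342-stained nuclei imaged at 20x, six fields per well; DNA content per valid cell quantified by cell-cycle image analysis, bidirectional fit versus DMSO.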

Assay [15] can be described thus: APR_HepG2_CellLoss_72hr: Apredica 72-hour HepG2 Assay for Cell Loss (AID 2282915). The following applies: high-content imaging. An outline of the steps: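 HepG2 cells exposed 72 h to compound at 0.39–200 uM (10 concentrations, duplicate) in 0.5% DMSO. Fixed with 3.7% formaldehyde and Hoechst 33342-stained. Imaged at 20x; nuclear count gives cell number, fitted bidirectionally versus DMSO.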

Assay [16] is described as follows: APR_HepG2_MitoticArrest_1hr: Apredica 1-hour HepG2 Assay for Mitotic Arrest (AID 2282672). The following applies: high-content imaging, actives raise or lower the signal. An outline of the steps: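 HepG2 cells exposed 1 hr to compounds at 0.39–200 uM (0.5% v/v DMSO final), then fixed in 3.7% formaldehyde and immunostained for phospho-histone H3 with Hoechst 33342. Mitotic arrest scored by automated fluorescence imaging, fitted bidirectionally versus DMSO.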

A short description of assay [17]: APR_HepG2_MitoMass_1hr: Apredica 1-hour HepG2 Assay for Mitochondrial Mass (AID 2282674). The following applies: high-content imaging, actives raise or lower the signal. The essentials:
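HepG2 cells dosed 1 hr with 0.39-200 uM compound (0.5% DMSO), duplicate wells. Mitochondria stained with 250 nM MitoTracker Red CMXRos for 30 min before formaldehyde fixation, imaged at 20x by ArrayScan; bidirectional fit versus DMSO.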

Assay [18] is described as follows: APR_HepG2_NuclearSize_1hr: Apredica 1-hour HepG2 Assay for Nuclear Size (AID 2282670). The following applies: high-content imaging, actives raise or lower the signal. An outline of the steps: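 HepG2 cells dosed 1 hr with 0.39–200 uM compound (0.5% DMSO), formaldehyde-fixed, Hoechst 33342-stained and imaged at 20x; nuclear diameter from nuclear stain, fitted bidirectionally against DMSO.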

Assay [19] is described as follows: APR_HepG2_p53Act_1hr: Apredica 1-hour HepG2 Assay for p53 Activation (AID 2282671). The following applies: high-content imaging, actives raise or lower the signal. The essentials: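 HepG2 cells treated 1 h with compound at 0.39–200 uM (10 concentrations, duplicate) in 0.5% DMSO. Formaldehyde-fixed, permeabilised cells immunostained for p53 with Hoechst 33342; high-content imaging, bidirectional fit versus DMSO.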

Usually AC50 stands for the midpoint of the concentration-response curve, whichever way the signal moves. `CCCCN(CC)c1c([N+](=O)[O-])cc(C(F)(F)F)cc1[N+](=O)[O-]`: the molecule was called inactive in assay [1], in [2], in [3], in assay [4], in assay [6] and in [7]. Moreover, the result in [8], in [9], in assay [10], in [12] and in assay [13] was inactive. The AC50 in assay [5] is 99.3 µM (active); in [11], 71.9 µM (active); in assay [14], 108 µM (active); in assay [15], 84.6 µM (active).

`COc1ccc(C(=CC(=O)N2CCOCC2)c2ccc(Cl)cc2)cc1OC`: the call in [1], in [2], in [16], in assay [3], in assay [17] and in assay [4] was inactive. Besides, the molecule was classed as inactive in assay [5], in [6], in assay [7], in assay [8], in assay [9] and in assay [10]. In addition, the molecule was called inactive in [12], in assay [13] and in assay [14]. Moreover, the AC50 was 8.19 µM (active) in assay [11] and 31.1 µM (active) in assay [15].

As for `CCCSP(=O)(OCC)Oc1ccc(Br)cc1Cl` (stereo not drawn), the result in [1], in assay [2], in assay [18], in [3], in assay [4] and in assay [5] was inactive. In addition, the result in assay [6], in assay [7], in assay [10], in assay [11], in assay [12] and in [13] was inactive. In addition, the molecule was called inactive in assay [14]. Moreover, the AC50 in [8] is 108 µM (active); in assay [9], 113 µM (active); in [15], 114 µM (active).

On to `CNc1cnn(-c2cccc(C(F)(F)F)c2)c(=O)c1Cl`, for which the outcome in assay [1], in assay [2], in assay [16], in [4], in [5] and in [6] was inactive. Moreover, the call in [7], in [8], in assay [9], in [10], in assay [11] and in assay [12] was inactive. Besides, the molecule was classed as inactive in assay [13], in assay [14] and in assay [15].

Take `COP(=O)(OC)OC(Br)C(Cl)(Cl)Br` (stereo not drawn): the outcome in assay [1], in assay [2], in assay [18], in [3], in assay [17] and in assay [4] was inactive. In addition, the outcome in assay [5], in assay [6], in assay [7], in assay [11], in [12] and in [14] was inactive. Besides, the concentration at half-maximal activity (AC50) in assay [8] was 45 µM (active); in assay [9], 34.1 µM (active); in assay [10], 34.2 µM (active); in assay [15], 29.7 µM (active).

For the molecule `COP(=O)(NC(C)=O)SC` (stereo not drawn), the molecule was classed as inactive in assay [1], in assay [2], in [18], in assay [4], in assay [5] and in [6]. The molecule was called inactive in [7], in assay [8], in [9], in [10], in assay [11] and in assay [12]. Besides, the result in assay [13], in assay [14] and in assay [15] was inactive.

Regarding `CCC(=O)Nc1ccc(Cl)c(Cl)c1`, the molecule was called inactive in assay [1], in assay [2], in [18], in assay [19], in [3] and in assay [4]. The outcome in assay [6], in [7], in [8], in assay [9], in assay [10] and in assay [11] was inactive. The call in assay [12], in assay [13], in [14] and in assay [15] was inactive. The AC50 in assay [5] was 79.3 µM (active).

Take `CC(C)N(C(=O)SCC(Cl)=C(Cl)Cl)C(C)C`: the result in assay [1], in [2], in [18], in assay [17], in assay [4] and in assay [5] was inactive. Further, the molecule was classed as inactive in assay [6], in assay [7], in assay [9], in assay [10], in [11] and in assay [12]. Further, the result in [13] and in assay [14] was inactive. The figures for the concentration at half-maximal activity (AC50) in [8] and in [15] were 113 µM (active) and 110 µM (active), respectively.

On to `CN(C)C(=O)Nc1cccc(C(F)(F)F)c1`, for which the outcome in [1], in [2], in assay [16], in assay [17], in [4] and in assay [5] was inactive. Besides, the call in [6], in assay [7], in [8], in assay [9], in assay [10] and in [11] was inactive. The call in assay [12], in assay [13], in assay [14] and in assay [15] was inactive.
